The supplement of paper PMC9446081
± gives the standard deviation of the averaged measurements.

What follows are compounds tested against MurC (UniProt C4ZRI6) (assay: relative enzymatic activity vs untreated control (fraction); higher = less inhibition). Conditions: 100 µM; incubation time: 2 h at 37 C.
Sequence of MurC (C4ZRI6 whole entry, looked up): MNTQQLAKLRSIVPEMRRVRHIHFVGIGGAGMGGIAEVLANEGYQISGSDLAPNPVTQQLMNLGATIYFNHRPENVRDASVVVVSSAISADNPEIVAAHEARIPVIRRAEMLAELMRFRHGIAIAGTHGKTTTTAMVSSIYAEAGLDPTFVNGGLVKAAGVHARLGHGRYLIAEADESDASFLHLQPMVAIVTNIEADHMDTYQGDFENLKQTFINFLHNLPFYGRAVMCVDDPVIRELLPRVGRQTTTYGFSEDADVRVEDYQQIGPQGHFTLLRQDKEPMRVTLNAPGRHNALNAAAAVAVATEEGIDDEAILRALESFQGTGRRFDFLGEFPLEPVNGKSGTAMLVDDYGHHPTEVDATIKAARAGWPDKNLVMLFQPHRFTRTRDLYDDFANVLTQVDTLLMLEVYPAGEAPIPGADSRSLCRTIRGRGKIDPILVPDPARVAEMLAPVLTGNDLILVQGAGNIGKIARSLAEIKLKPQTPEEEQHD
Experimental: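 In vitro enzymatic inhibition assays (ProFoldin kits) for 12 purified essential E. coli enzymes or complexes, each treated with 218 active antibacterial compounds at 100 µM for 2 h at 37°C. Read-outs were fluorescence or absorbance (phosphate detection, dye binding), converted to activity via standard curves and expressed relative to untreated DMSO controls.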
Work on CN(C)c1ccc(O)c2c1CC1CC3C(N(C)C)C(O)=C(C(N)=O)C(=O)C3(O)C(O)=C1C2=O.Cl (stereo unspecified) yielded a relative enzymatic activity of 1.05 ± 0.025. Compound CC1CCC2(C)C(C=O)=CCCC2C1(C)CC1OC(O)C(=O)C12CO2 (stereo unspecified) has a relative enzymatic activity of 0.933 ± 0.1. With CN(C)c1ccc(O)c2c1C[C@H]1C[C@H]3[C@H](N(C)C)C(=O)C(C(N)=O)=C(O)[C@@]3(O)C(=O)[C@H]1C2=O the relative enzymatic activity was 0.99 ± 0.069. Work on COC1(NC(=O)Cc2cccs2)C(=O)N2C(C(=O)[O-])=C(COC(N)=O)CSC21.[Na+] (stereo unspecified) yielded a relative enzymatic activity of 1.15 ± 0.057. O=C(NO)c1cn(-c2cccc(C(=O)N3CCC4(CC3)C(=O)NCN4c3ccccc3)c2)nn1 gave a relative enzymatic activity of 0.552 ± 0.15. In the case of NCCC(O)C(=O)NC1CC(N)C(OC2OC(CN)C(O)C(O)C2O)C(O)C1OC1OC(CO)C(O)C(N)C1O.O (stereo unspecified), the relative enzymatic activity is reported as 1.0305 ± 0.00019. With CCC1OC(=O)C(C)C(OC2CC(C)(OC)C(O)C(C)O2)C(C)C(OC2OC(C)CC(N(C)C)C2O)C(C)(O)CC(C)CN(C)C(C)C(O)C1(C)O (stereo unspecified) the relative enzymatic activity was 0.998 ± 0.082. NC(=O)NN=Cc1ccc([N+](=O)[O-])o1 was tested, and the relative enzymatic activity was 1.05 ± 0.014. For CC1COc2c(N3CCN(C)CC3)c(F)cc3c(=O)c(C(=O)O)cn1c23 (stereo unspecified), the relative enzymatic activity was 0.983 ± 0.042. Work on O=C(O)c1cn(C2CC2)c2cc(N3CCC(O)(COc4ccc(N5C[C@H](CO)OC5=O)cc4F)CC3)c(F)cc2c1=O yielded a relative enzymatic activity of 1.38 ± 0.025. For CON=C(C(=O)NC1C(=O)N2C(C(=O)OCOC(=O)C(C)(C)C)=C(C=Cc3scnc3C)CSC12)c1csc(N)n1 (stereo unspecified), the relative enzymatic activity was 0.659 ± 0.044. For CC(C)(O/N=C(\C(=O)N[C@@H]1C(=O)N2C(C(=O)O)=C(C[N+]3(CCNC(=O)c4ccc(O)c(O)c4Cl)CCCC3)CS[C@H]12)c1csc(N)n1)C(=O)O, the relative enzymatic activity was 0.83 ± 0.29. Work on O=C1OC(=O)[C@H]2[C@@H]1[C@H]1CC[C@H]2O1 yielded a relative enzymatic activity of 1.18 ± 0.093. CCCC[P+](CCCC)(CCCC)Cc1ccc(NC(=O)[C@@H](Cc2ccc3ccccc3c2)N=C(NC2CCCCC2)NC2CCCCC2)cc1 showed a relative enzymatic activity of 0.817 ± 0.36. For Cc1cc(=O)c(C(=O)N[C@@H](C(=O)N[C@@H]2C(=O)N3C(C(=O)O)=C(CSc4nnnn4C)CS[C@H]23)c2ccc(O)cc2)c[nH]1, the relative enzymatic activity was 1.18 ± 0.11. With CS(=O)(=O)c1ccc(C(O)C(CF)NC(=O)C(Cl)Cl)cc1 (stereo unspecified) the relative enzymatic activity was 1.04 ± 0.036. Compound Nc1ncn(C2OC(CO)C(O)C2O)c(=O)n1 (stereo unspecified) has a relative enzymatic activity of 0.989 ± 0.025. In the case of CN[C@H]1CN(c2ccc3c(=O)c(C(=O)O)cn(-c4nccs4)c3n2)C[C@@H]1OC, the relative enzymatic activity is reported as 1.035 ± 0.0069. Work on CC[C@H](C)C[C@H](C)CCCCCCCCC(=O)N[C@H]1C[C@@H](O)[C@@H](NCCN)NC(=O)[C@@H]2[C@@H](O)CCN2C(=O)[C@H]([C@H](O)CCN)NC(=O)[C@H]([C@H](O)[C@@H](O)c2ccc(O)cc2)NC(=O)[C@@H]2C[C@@H](O)CN2C(=O)[C@H]([C@@H](C)O)NC1=O yielded a relative enzymatic activity of 0.94 ± 0.061. With O=C(O)P(=O)(O)O the relative enzymatic activity was 0.972 ± 0.058. CCC(C)C1NC(=O)C(CCNCS(=O)(=O)[O-])NC(=O)C(NC(=O)C(CCNCS(=O)(=O)[O-])NC(=O)C(NC(=O)C(CCNCS(=O)(=O)[O-])NC(=O)CCCCC(C)C)C(C)O)CCNC(=O)C(C(C)O)NC(=O)C(CCNCS(=O)(=O)[O-])NC(=O)C(CCNCS(=O)(=O)[O-])NC(=O)C(C(C)CC)NC1=O.[Na+].[Na+].[Na+].[Na+].[Na+] (stereo unspecified) showed a relative enzymatic activity of 1.05 ± 0.03. CC(C)(ON=C(C(=O)NC1C(=O)N2C(C(=O)[O-])=C(C[n+]3ccccc3)CSC12)c1csc(N)n1)C(=O)O (stereo unspecified) showed a relative enzymatic activity of 0.704 ± 0.14. In the case of CN(C)C1C(O)=C(C(N)=O)C(=O)C2(O)C(O)=C3C(=O)c4c(O)ccc(Cl)c4C(C)(O)C3CC12.Cl (stereo unspecified), the relative enzymatic activity is reported as 1.05 ± 0.02. Work on CC[C@H]1OC(=O)[C@H](C)[C@@H](O[C@H]2C[C@@](C)(OC)[C@@H](O)[C@H](C)O2)[C@H](C)[C@@H](O[C@@H]2O[C@H](C)C[C@H](N(C)C)[C@H]2O)[C@](C)(O)C[C@@H](C)CN(C)[C@H](C)[C@@H](O)[C@]1(C)O yielded a relative enzymatic activity of 1.06 ± 0.02. CO[C@@H]1[C@@H](OC(=O)c2ccc(C)[nH]2)[C@@H](O)[C@@H](Oc2ccc3c(c2C)OC(=O)[C@H](NC(=O)c2[nH]cc(CC(=O)Nc4cc5ccc(O[C@@H]6OC(C)(C)[C@H](OC)[C@@H](OC(=O)c7ccc(C)[nH]7)[C@H]6O)c(C)c5oc4=O)c2C)C3)CC1(C)C showed a relative enzymatic activity of 2.26 ± 0.28. For CON=C1CN(c2nc3c(cc2F)c(=O)c(C(=O)O)cn3C2CC2)CC1CN.CS(=O)(=O)O (stereo unspecified), the relative enzymatic activity was 0.669 ± 0.18. In the case of O=C1C=CC(=O)N1, the relative enzymatic activity is reported as 0.992 ± 0.03. Work on COc1c(N2CCNC(C)C2)c(F)cc2c(=O)c(C(=O)O)cn(C3CC3)c12 (stereo unspecified) yielded a relative enzymatic activity of 1 ± 0.027. Compound CC[C@H]1OC(=O)[C@H](C)[C@@H](O[C@H]2C[C@@](C)(OC)[C@@H](O)[C@H](C)O2)[C@H](C)[C@@H](O[C@@H]2O[C@H](C)C[C@H](N(C)C)[C@H]2O)[C@](C)(OC)C[C@@H](C)C(=O)[C@H](C)[C@@H](O)[C@]1(C)O has a relative enzymatic activity of 1.01 ± 0.14. O=C(NC(CO)C(O)c1ccc([N+](=O)[O-])cc1)C(Cl)Cl (stereo unspecified) gave a relative enzymatic activity of 1.04 ± 0.033. C[C@H]1[C@H](NC(=O)/C(=N\OC(C)(C)C(=O)O)c2csc(N)n2)C(=O)N1S(=O)(=O)O gave a relative enzymatic activity of 1.29 ± 0.45.
